Data published in PubChem BioAssay (Tox21).
Results filed as inconclusive are left out. Active and inactive are the calls of the source. Unless noted, calls come from the whole dose curve; as a rule, active = well fitted curve in the direction sought with a large enough effect in the repeat runs; inconclusive = weak or mixed curves; inactive = no such curve, though single readings can be large; an effect the other way counts as inactive or inconclusive.

Columns and labels:
[1] = qHTS assay to identify small molecule agonists of the estrogen receptor alpha (ER-alpha) signaling pathway in the presence of an antagonist - cell viability counter screen (AID 1259386);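 note: series mostly up to about 92 µM; cells exposed to compounds for 22 h at 37 °C before the viability read; nearly all actives have a fitted effect of over 30% in size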
Summary of the method: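 Viability counter screen using VM7Luc4E2 (full-length ER-alpha, four ERE-luciferase). The cells were treated with compounds alongside ICI-182,780 10.0nM for 22hr, and live-cell protease fluorescence was quantified with CellTiter-Fluor.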

[2] = target: Progesterone receptor (Homo sapiens) (UniProt P06401); test: qHTS assay to identify small molecule agonists of the progesterone receptor (PR) signaling pathway (AID 1346784; calls by dose curve; note: nearly all actives have a fitted effect of over 30% in size)
Chain of Progesterone receptor (Homo sapiens) (P06401 whole entry, looked up): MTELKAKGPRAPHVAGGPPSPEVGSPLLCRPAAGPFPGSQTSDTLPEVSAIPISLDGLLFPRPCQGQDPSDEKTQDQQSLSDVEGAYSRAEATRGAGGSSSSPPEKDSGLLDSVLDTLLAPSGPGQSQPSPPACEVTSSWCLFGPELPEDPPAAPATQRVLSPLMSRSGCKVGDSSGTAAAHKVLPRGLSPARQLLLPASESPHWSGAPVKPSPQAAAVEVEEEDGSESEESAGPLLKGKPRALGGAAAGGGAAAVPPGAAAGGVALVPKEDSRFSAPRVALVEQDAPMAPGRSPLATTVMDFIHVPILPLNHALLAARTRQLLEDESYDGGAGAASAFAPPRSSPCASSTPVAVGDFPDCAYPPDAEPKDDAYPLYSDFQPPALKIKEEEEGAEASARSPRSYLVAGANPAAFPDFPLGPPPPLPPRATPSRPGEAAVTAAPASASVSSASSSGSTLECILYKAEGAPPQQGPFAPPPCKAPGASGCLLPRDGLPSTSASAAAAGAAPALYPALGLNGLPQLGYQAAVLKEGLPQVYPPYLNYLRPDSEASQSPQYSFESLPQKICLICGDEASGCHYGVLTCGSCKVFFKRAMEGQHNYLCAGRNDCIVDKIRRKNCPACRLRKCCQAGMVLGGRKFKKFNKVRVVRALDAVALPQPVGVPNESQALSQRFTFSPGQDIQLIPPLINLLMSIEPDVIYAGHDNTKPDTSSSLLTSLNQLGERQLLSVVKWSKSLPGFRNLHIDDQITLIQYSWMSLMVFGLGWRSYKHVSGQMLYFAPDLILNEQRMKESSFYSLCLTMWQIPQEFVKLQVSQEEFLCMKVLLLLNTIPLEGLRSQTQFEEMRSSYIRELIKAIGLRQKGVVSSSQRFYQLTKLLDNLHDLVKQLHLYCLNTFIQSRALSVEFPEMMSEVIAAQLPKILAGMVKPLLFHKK
Summary of the method: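 PR-UAS-bla HEK 293T cells (beta-lactamase reporter under UAS) in 2% charcoal-stripped FBS, dosed with 23 nL compound after 6 hr, incubated 16hr at 37C. LiveBLAzer B/G FRET substrate added, fluorescence read after 2 hours.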

[3] = target: Progesterone receptor (Homo sapiens) (UniProt P06401); test: qHTS assay to identify small molecule antagonists of the progesterone receptor (PR) signaling pathway (AID 1346795; active = well fitted inhibition curve with a large enough effect in the signal ratio in the repeat runs, not every such curve was filed as active; the % refers to the signal ratio; note: potency is the fitted concentration of half-maximal effect)
Summary of the method: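 PR-UAS-bla HEK293T cells with beta-lactamase reporter under UAS control, in 2% charcoal-stripped FBS, treated with compounds plus 1 nM promegestone (R5020, final) for 16 hr at 37C. Read-out: FRET beta-lactamase substrate fluorescence after 2 hr at room temperature.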

[4] = qHTS assay to identify small molecule antagonists of the progesterone receptor (PR) signaling pathway - cell viability counter screen (AID 1346798); note: nearly all actives have a fitted effect of over 50% in size; note: potency is the fitted concentration of half-maximal effect
Summary of the method: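 PR-UAS-bla HEK293T cells, 3,000/well in 2% charcoal-stripped FBS medium, dosed with compounds plus R5020 agonist and incubated 16 h at 37C. Viability then measured in the same wells by CellTiter-Glo luminescence after 30 min at RT.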

[5] = qHTS assay to identify small molecule agonists of the progesterone receptor (PR) signaling pathway - cell viability counter screen (AID 1346799; calls by dose curve; note: nearly all actives have a fitted effect of over 45% in size)
Summary of the method: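 Counter screen in the PR-UAS-bla HEK293T wells (2% charcoal-stripped FBS, 16 h compound exposure at 37 C) after the bla read. CellTiter-Glo added, 30 min at room temperature, luminescence read as cell viability.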

[6] = qHTS assay to identify small molecule antagonists of the TGF-beta/Smad signaling pathway - cell viability counter screen (AID 1346824); note: nearly all actives have a fitted effect of over 50% in size
Summary of the method: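 Cytotoxicity counter-screen run in the same wells as the beta-lactamase Smad reporter read: CellTiter-Glo luminescence after 30 min at room temperature. HEK 293T SBE-bla cells had 5 hr compound exposure at 37 C with TGF-beta1 (0.25 ng/mL stock).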

[7] = qHTS assay to identify small molecule agonists of the TGF-beta/Smad signaling pathway - cell viability counter screen (AID 1346829); note: top concentration of the series differs between compounds; nearly all actives have a fitted effect of over 45% in size
Summary of the method: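 SBE-bla HEK 293T cells plated overnight, compound exposure 5 hr at 37 C. Viability read in the same wells by CellTiter-Glo luminescence after 30 min at room temperature, following the beta-lactamase read.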

[8] = target: Thyrotropin-releasing hormone receptor (Homo sapiens) (UniProt P34981); test: qHTS assay to identify small molecule antagonists of the thyrotropin-releasing hormone receptor (TRHR) signaling pathway (AID 1346877; active = well fitted inhibition curve with a large enough effect in the repeat runs, not every such curve was filed as active; note: series mostly up to about 51 µM)
Chain of Thyrotropin-releasing hormone receptor (Homo sapiens) (P34981 whole entry, looked up): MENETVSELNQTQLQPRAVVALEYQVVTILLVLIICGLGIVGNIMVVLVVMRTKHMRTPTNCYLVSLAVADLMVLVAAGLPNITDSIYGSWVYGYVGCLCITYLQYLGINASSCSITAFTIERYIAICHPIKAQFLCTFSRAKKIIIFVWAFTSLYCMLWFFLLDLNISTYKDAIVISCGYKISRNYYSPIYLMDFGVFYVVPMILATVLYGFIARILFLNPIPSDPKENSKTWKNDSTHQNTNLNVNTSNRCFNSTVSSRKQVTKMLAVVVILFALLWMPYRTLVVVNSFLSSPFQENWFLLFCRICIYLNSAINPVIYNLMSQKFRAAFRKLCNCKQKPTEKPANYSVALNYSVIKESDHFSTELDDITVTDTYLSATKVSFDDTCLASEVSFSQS
Summary of the method: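 Following an 18 h incubation at 37 °C and a 2 h calcium dye load, TRHR-HEK293 cells were exposed to compound (5 min, room temperature) and challenged with TRH, 1 nM final.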

[9] = target: Thyrotropin-releasing hormone receptor (Homo sapiens) (UniProt P34981); test: qHTS assay to identify small molecule agonists of the thyrotropin-releasing hormone receptor (TRHR) signaling pathway (AID 1346891; calls by dose curve; note: series mostly up to about 58 µM)
Summary of the method: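 HEK293 cells expressing TRHR plated 18 h at 37 C/5% CO2, calcium dye-loaded 2 h at 37 C, then compound added (agonist mode); kinetic calcium fluorescence read 3 min at 1 s intervals; 15 concentrations in triplicate.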

[10] = Human pregnane X receptor (PXR) small molecule agonists, qHTS cell viability counter screen (AID 1346977); note: nearly all actives have a fitted effect of over 50% in size; note: potency is the fitted concentration of half-maximal effect
Summary of the method: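 PXR-Luc HepG2 cells (2,000/well, 5% charcoal-stripped FBS) preincubated 5 hr, then exposed to compounds 24 hr at 37 C. Viability read in the same wells by CellTiter-Fluor fluorescence, reagent added at 23 hr, 1 hr incubation.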

[11] = Caspase-3/7 induction in HepG2 cells by small molecules, qHTS assay (AID 1346978); note: nearly all actives have a fitted effect of over 15% in size
Summary of the method: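 Caspase-3/7 induction was measured by Caspase-Glo 3/7 luminescence (30 min, room temperature) after a 17 hr compound exposure of wild-type HepG2 cells seeded at 2,000 per well and pre-incubated 5 hr.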

[12] = Caspase-3/7 induction in CHO-K1 cells by small molecules, qHTS cell viability counter screen (AID 1346979); note: nearly all actives have a fitted effect of over 35% in size
Summary of the method: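 Wild-type CHO-K1 cells (1,500/well) treated with compound after 5 h plating; after 16 h at 37C, viability read as CellTiter-Fluor fluorescence following 1 h reagent incubation, in the same wells as the caspase read.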

[13] = Caspase-3/7 induction in CHO-K1 cells by small molecules, qHTS assay (AID 1346980); note: nearly all actives have a fitted effect of over 15% in size
Summary of the method: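 Luminescent Caspase-Glo 3/7 read (30min, room temperature) quantified apoptosis induction. Cells were wild-type CHO-K1, treated with compound for 17hr at 37 C and 5% CO2.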

[14] = Caspase-3/7 induction in HepG2 cells by small molecules, qHTS cell viability counter screen (AID 1346981); note: nearly all actives have a fitted effect of over 30% in size; note: potency is the fitted concentration of half-maximal effect
Summary of the method: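 Viability determined by CellTiter-Fluor fluorescence in HepG2 wells also used for the luminescent Caspase-Glo 3/7 read. Compounds were present for 16 hr at 37 C, 5% CO2 before reagent addition.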

[15] = target: Nuclear receptor subfamily 1 group I member 2 (Homo sapiens) (UniProt O75469); test: Human pregnane X receptor (PXR) small molecule agonists, qHTS assay (AID 1346982); note: nearly all actives have a fitted effect of over 35% in size; note: potency is the fitted concentration of half-maximal effect
Chain of Nuclear receptor subfamily 1 group I member 2 (Homo sapiens) (O75469 whole entry, looked up): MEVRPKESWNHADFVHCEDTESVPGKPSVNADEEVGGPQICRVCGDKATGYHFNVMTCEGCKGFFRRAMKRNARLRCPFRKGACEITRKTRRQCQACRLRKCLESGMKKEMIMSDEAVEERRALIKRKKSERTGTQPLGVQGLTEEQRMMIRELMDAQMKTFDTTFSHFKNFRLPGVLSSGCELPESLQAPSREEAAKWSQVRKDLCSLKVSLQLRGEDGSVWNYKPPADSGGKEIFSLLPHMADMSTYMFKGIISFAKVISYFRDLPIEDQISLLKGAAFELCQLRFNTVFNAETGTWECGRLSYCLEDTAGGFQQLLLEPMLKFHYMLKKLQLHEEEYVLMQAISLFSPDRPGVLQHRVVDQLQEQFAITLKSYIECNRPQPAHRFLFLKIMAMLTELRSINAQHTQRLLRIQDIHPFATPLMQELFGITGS
Summary of the method: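 Compound-induced hPXR transactivation of a CYP3A4 luciferase reporter was scored in HepG2 PXR-Luc cells over 24 hr at 37 C, 5% CO2, by luminescence.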

[16] = qHTS assay to identify small molecule agonists of the TGF-beta/Smad signaling pathway (AID 1346859; active = well fitted activation curve with a large enough effect in the signal ratio in the repeat runs, not every such curve was filed as active; the % refers to the signal ratio; note: series mostly up to about 77 µM)
Summary of the method: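 SBE-bla HEK293T cells plated overnight, then compound exposure for 5 h at 37 C. Beta-lactamase reporter read with LiveBLAzer B/G FRET substrate after 2 h at room temperature, fluorescence at 405 nm excitation, 460/530 nm emission.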

[17] = target: Cytochrome P450 2D6 (Homo sapiens) (UniProt P10635); test: Cytochrome P450 Family 2 Subfamily D Member 6 (CYP2D6) small molecule antagonists: luciferase reporter qHTS assay (AID 1671196); note: nearly all actives have a fitted effect of over 50% in size; note: potency is the fitted concentration of half-maximal effect
Chain of Cytochrome P450 2D6 (Homo sapiens) (P10635 whole entry, looked up): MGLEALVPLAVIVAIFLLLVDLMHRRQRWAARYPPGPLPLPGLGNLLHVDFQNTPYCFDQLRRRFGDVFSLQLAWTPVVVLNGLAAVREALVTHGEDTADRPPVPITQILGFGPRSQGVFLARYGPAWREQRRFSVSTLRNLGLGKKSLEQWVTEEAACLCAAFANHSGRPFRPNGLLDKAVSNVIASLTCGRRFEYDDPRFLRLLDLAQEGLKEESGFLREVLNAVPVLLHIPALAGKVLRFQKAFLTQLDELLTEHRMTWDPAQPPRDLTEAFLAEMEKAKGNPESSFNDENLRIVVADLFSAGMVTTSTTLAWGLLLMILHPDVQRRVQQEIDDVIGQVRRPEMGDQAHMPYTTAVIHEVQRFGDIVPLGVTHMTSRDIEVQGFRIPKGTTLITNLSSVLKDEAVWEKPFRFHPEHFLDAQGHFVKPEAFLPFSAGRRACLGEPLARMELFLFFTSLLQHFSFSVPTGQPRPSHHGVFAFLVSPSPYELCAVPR
Summary of the method: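 Each well received CYP2D6 with its proluciferin substrate and chemical, sat 10 min, then got NADPH regeneration solution for 1 h at room temperature. Luminescence in RLU served as the activity measure.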

[18] = target: Nuclear receptor subfamily 1 group I member 2 (Rattus norvegicus) (UniProt Q9R1A7); test: Rat pregnane X receptor (rPXR) activation by small molecules, qHTS assay (AID 1346983); conditions: rPXR luciferase reporter cells, One-Glo luminescence, 24 h; max activation: active compounds read high; note: nearly all actives have a fitted effect of over 20% in size
Chain of Nuclear receptor subfamily 1 group I member 2 (Rattus norvegicus) (Q9R1A7 whole entry, looked up): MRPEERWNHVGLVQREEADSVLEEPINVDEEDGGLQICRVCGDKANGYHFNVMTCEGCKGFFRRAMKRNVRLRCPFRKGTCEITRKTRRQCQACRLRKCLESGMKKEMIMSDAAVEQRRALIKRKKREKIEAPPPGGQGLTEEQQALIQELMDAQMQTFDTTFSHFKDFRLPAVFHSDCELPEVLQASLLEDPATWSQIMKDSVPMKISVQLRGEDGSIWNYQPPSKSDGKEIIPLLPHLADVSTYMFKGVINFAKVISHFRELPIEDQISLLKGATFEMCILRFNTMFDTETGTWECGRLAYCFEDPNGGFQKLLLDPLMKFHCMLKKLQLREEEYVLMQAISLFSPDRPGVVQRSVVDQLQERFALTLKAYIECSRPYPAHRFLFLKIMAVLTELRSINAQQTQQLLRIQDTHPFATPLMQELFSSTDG
Summary of the method: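 Luminescent readout (One-Glo luciferase, 30 min room temperature) followed 24 hr compound treatment at 37 C of rPXR cells plated 2,000 per well and preincubated 5hr; qHTS format with compounds delivered in DMSO.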

[19] = target: Nuclear receptor subfamily 1 group I member 2 (Homo sapiens) (UniProt O75469); test: CYP3A4 induction through human pregnane X receptor (PXR) by small molecules, qHTS assay (AID 1346984); note: nearly all actives have a fitted effect of over 40% in size
Summary of the method: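 Readings come from a luciferase reporter: DPX-2 cells, which are HepG2 cotransfected with PXR and a CYP3A4-promoter construct, were exposed to test compounds for 24 h at 37C before One-Glo detection.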

[20] = target: Nuclear receptor subfamily 1 group I member 2 (Homo sapiens) (UniProt O75469); test: Human pregnane X receptor (PXR) activation by small molecules, qHTS assay (AID 1346985); note: nearly all actives have a fitted effect of over 40% in size; note: potency is the fitted concentration of half-maximal effect
Summary of the method: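 DPX-2 cells (HepG2 co-transfected with a PXR response element and a CYP3A4-promoter luciferase construct) were seeded at 2,000 per well, rested 5 hr at 37C, then exposed to DMSO-dissolved compounds for 24 hr. Activation was read as luciferase luminescence.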
% is set by controls: 0 for no effect and ±100 for the full control effect.

O=C1CCCCCO1
inactive: Potency [1] | outcome [2] | Potency [3] | Potency [4] | Potency [5] | Potency [6] | Potency [7] | outcome [8] | Potency [9] | Potency [10] | outcome [11] | Potency [12] | Potency [13] | Potency [14] | Potency [15]

CCN(CC)C(C)=O
inactive: Potency [1] | outcome [2] | Potency [3] | Potency [4] | Potency [5] | Potency [6] | Potency [7] | outcome [16] | Potency [9] | Potency [10] | outcome [11] | Potency [12] | Potency [13] | Potency [14] | Potency [15]

Cc1cccc(C(C)(C)C)c1O
inactive: Potency [1] | outcome [2] | Potency [3] | Potency [4] | Potency [5] | Potency [6] | Potency [7] | outcome [16] | outcome [8] | Potency [9] | outcome [11] | Potency [12] | Potency [14] | Potency [17]

CC(O)C1CCCCC1 (stereo unspecified)
inactive: Potency [1] | outcome [2] | Potency [3] | Potency [4] | Potency [5] | Potency [6] | Potency [7] | outcome [16] | Potency [9] | outcome [11] | Potency [12] | Potency [13] | Potency [14] | Potency [15]

CCOC(=O)CC(C)C
inactive: Potency [1] | outcome [2] | Potency [3] | Potency [4] | Potency [5] | Potency [6] | Potency [7] | outcome [16] | outcome [8] | Potency [9] | outcome [11] | Potency [12] | Potency [13] | Potency [14] | Potency [15] | Potency [17]

CN1CCN(C2=Nc3cc(Cl)ccc3Nc3ccccc32)CC1
active: Potency [3] 23.7 µM | Potency [10] 23.7 µM | Potency [14] 23.7 µM
inactive: Potency [1] | outcome [2] | Potency [4] | Potency [5] | Potency [6] | Potency [7] | outcome [16] | Potency [9] | Potency [13] | Potency [15]

O=C(NS(=O)(=O)/C=C/c1cccs1)c1ccc(F)cc1Br
active: Potency [15] 30.6 µM
inactive: Potency [1] | outcome [2] | Potency [3] | Potency [4] | Potency [5] | Potency [6] | Potency [7] | outcome [16] | outcome [8] | Potency [9] | Potency [10] | outcome [11] | Potency [12] | Potency [13] | Potency [17]

O=C(c1ccccc1)c1ccc2n1CCC2C(=O)O (stereo unspecified)
inactive: Potency [1] | outcome [2] | Potency [3] | Potency [6] | Potency [7] | outcome [11] | Potency [12] | Potency [14] | Potency [15] | max activation [18] 4.49% | Potency [19] | Potency [20] | Potency [17]

CN(C)CC/C=C1\c2ccccc2COc2ccccc21
inactive: Potency [1] | outcome [2] | Potency [3] | Potency [6] | Potency [7] | outcome [16] | outcome [8] | Potency [9] | outcome [11] | Potency [12] | Potency [13] | Potency [14]

COc1ccc([C@@H]2Sc3ccccc3N(CCN(C)C)C(=O)[C@@H]2OC(C)=O)cc1
inactive: Potency [1] | outcome [2] | Potency [3] | Potency [6] | Potency [7] | outcome [16] | Potency [10] | outcome [11] | Potency [12] | Potency [13] | Potency [14] | max activation [18] -0.277%
active: Potency [4] 21.1 µM

CCCCCCCCCO
inactive: Potency [1] | outcome [2] | Potency [3] | Potency [4] | Potency [6] | Potency [7] | outcome [16] | Potency [9] | Potency [10] | outcome [11] | Potency [12] | Potency [13] | Potency [14] | Potency [15]

N=C(N=C(N)N)N1CCOCC1
inactive: Potency [1] | outcome [2] | Potency [3] | Potency [4] | Potency [6] | Potency [7] | outcome [16] | Potency [10] | outcome [11] | Potency [12] | Potency [13] | Potency [14] | Potency [15] | max activation [18] -1.18% | Potency [20] | Potency [17]

CN(C)CC[C@@H](c1ccc(Br)cc1)c1ccccn1
active: Potency [4] 2.66 µM | Potency [17] 3.89 µM
inactive: Potency [1] | outcome [2] | Potency [3] | Potency [6] | outcome [16] | outcome [11] | Potency [12] | Potency [14] | Potency [15] | max activation [18] -1.37% | Potency [20]

CCCCCCCCN(C)C
inactive: Potency [1] | outcome [2] | Potency [3] | Potency [5] | Potency [6] | Potency [7] | outcome [16] | outcome [8] | Potency [9] | Potency [10] | outcome [11] | Potency [12] | Potency [13] | Potency [14] | Potency [15] | Potency [17]

CCN1CCC[C@H]1CNC(=O)c1c(OC)ccc(Br)c1OC
inactive: Potency [1] | outcome [2] | Potency [3] | Potency [6] | Potency [7] | Potency [10] | outcome [11] | Potency [12] | Potency [13] | Potency [14] | Potency [15] | max activation [18] 7.68% | Potency [20]

CN(C)C/C=C(/c1ccc(Br)cc1)c1cccnc1
inactive: Potency [1] | outcome [2] | Potency [3] | Potency [6] | Potency [7] | outcome [16] | outcome [8] | Potency [9] | outcome [11] | Potency [12] | Potency [13] | Potency [14] | max activation [18] -0.374%

CC(C)c1ccccc1C(C)C
inactive: Potency [1] | outcome [2] | Potency [3] | Potency [6] | Potency [7] | Potency [10] | outcome [11] | Potency [12] | Potency [13] | Potency [14] | Potency [15]

COc1ccc2[nH]c(S(=O)Cc3ncc(C)c(OC)c3C)nc2n1 (stereo unspecified)
inactive: Potency [1] | outcome [2] | Potency [3] | Potency [6] | Potency [7] | outcome [16] | outcome [8] | Potency [9] | Potency [10] | outcome [11] | Potency [13] | Potency [14]
active: Potency [15] 18.8 µM | Potency [20] 25.1 µM
